Assay outcomes: PubChem BioAssay, National Center for Advancing Translational Sciences (NCATS)
SARS PLpro yeast = blocks SARS-CoV papain-like protease in a yeast assay. S. cerevisiae expressing SARS-CoV PLpro, growth rescue. Potency, µM (titrated, usually from 32.9 µM), without a hit: at the highest dose activity, positive = growth rescue, usual class: activators. hit rate 0.19% among 330,000. AID 485353; calls by dose curve; also: potency is read from the fitted curve at half-maximal effect; 0% is about no effect; nearly all actives have a fitted effect of over 55% in size
Pf growth 48h = P. falciparum growth inhibition at 48 hours (one generation) | P. falciparum luciferase growth in erythrocytes, 48 h | Potency, µM (doses to about 28.7 µM), inactives show at the highest dose activity change, negative = inhibition, most hits filed as inhibitors | hit rate 5.9% among 310,000 | AID 504832; also: potency is read from the fitted curve at half-maximal effect; % is scaled to controls: 0 for no effect and ±100 for the full control effect
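First compound was added to culture medium, then infected red cells at 0.1% parasitemia and 2% hematocrit (final). After incubation at 37 C under 5% CO2, luciferase detection reagent was dispensed and light output recorded.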
HCMV inh = inhibitors of human cytomegalovirus; activity change, negative = inhibition, % at 57.5 µM; hit rate 4.5% among 410,000; HFF cells, HCMV-luciferase reporter, 72 h; stronger effect = lower value; in the data active = activity change below about -60%; inconclusive = no clear call, values can overlap the other calls; inactive = above about -39%; also: % is scaled to controls: 0 for no effect and ±100 for the full control effect
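Inhibition of viral replication was scored as loss of reporter luminescence in HFFs infected with HCMV-luciferase (MOI 1 PFU/cell) for 72 h; compounds tested at 2 doses, normalized to buffer and Salinomycin controls.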
Sm TGR block = inhibitors of Schistosoma mansoni thioredoxin glutathione reductase | Q962Y6 | purified TGR, DTNB reduction, TNB absorbance 405 nm | Potency, µM (titrated, usually from 114 µM), for inactives: at the highest dose activity change, negative = inhibition, hits mostly inhibitors | hit rate 3% among 360,000 | AID 485364; also: potency is read from the fitted curve at half-maximal effect; % is scaled to controls: 0 for no effect and ±100 for the full control effect; nearly all actives have a fitted effect of over 60% in size
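First, TGR (20 nM dispensed) and NADPH were mixed with compound. Second, a 15 min room-temperature incubation followed. Third, further NADPH and then DTNB were added to start the reaction. Finally, TNB absorbance was monitored kinetically.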
Pf growth 96h = P. falciparum growth inhibition at 96 hour, primary screen for plastid delayed-death inhibitors; hit rate 6.9% among 320,000; P. falciparum luciferase reporter growth, 96 h; Potency, µM (series often up to 28.7 µM), without a hit: at the highest dose activity change, negative = inhibition, most hits filed as inhibitors; also: potency is read from the fitted curve at half-maximal effect; % is scaled to controls: 0 for no effect and ±100 for the full control effect
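Two-generation exposure (96 h) targets delayed-death phenotype. Reporter parasites carrying integrated firefly luciferase, in red cells at 2% hematocrit and 0.05% parasitemia final, kept at 37 C, 5% CO2; luminescence loss indicates inhibition.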
HCV inh = blocks hepatitis C virus; Potency, µM (top dose mostly 41.8 µM), inactives show top-dose activity change, negative = inhibition, most hits filed as inhibitors; Huh7.5.1 HCVcc-Cre infection, luciferase reporter, 44 h; AID 651820; hit rate 3.4% among 340,000; also: potency is read from the fitted curve at half-maximal effect; % is scaled to controls: 0 for no effect and ±100 for the full control effect
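Luciferase read-out (15 sec integration) after a 15 min room-temperature substrate step quantifies HCVcc-Cre infection. Cells, 1,000 per well, had compound added 4 h post-plating, then virus at ~0.5 moi, and were cultured 44 h.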
The depositor's hits bear a star; ? = inconclusive; nt = no result shown; [ ] = remark or other dose. In the library only some 15% were active in any assay of this set; here they are far more common. Unless noted, calls follow the shape of the dose curve; as a rule, active = well fitted curve in the direction sought with a large enough effect; inconclusive = small, poorly fitted or top-dose-only effect, or another doubt; inactive = no such curve, though single readings can be large; an effect the other way counts as inactive or inconclusive.

SMILES | SARS PLpro yeast | Pf growth 48h | HCMV inh | Sm TGR block | Pf growth 96h | HCV inh
O=C(NCc1ccco1)c1cc([N+](=O)[O-])ccc1N1CCOCC1 | 0.3% | 9.1% | -26.1 | -0.5% | ? | -1.1%
CCCN(CCC)S(=O)(=O)c1ccc(Cl)c([N+](=O)[O-])c1 | -0.5% | -18.9% | -19.1 | ? | 0.7% | ?
C[C@@H]1CN([C@H](C)CO)C(=O)c2cc(NS(=O)(=O)c3ccc(F)cc3)ccc2O[C@@H]1CN(C)Cc1ccc(Cl)c(Cl)c1 | 0.8% | nt | -19.3 | nt | nt | 6.31µM*
CC(C)(C)Cc1c(-c2ccc(C#N)cc2)nc2c(Cl)cc(C(F)(F)F)cn12 | nt | nt | -83.2* | nt | nt | nt
CCN(CC)S(=O)(=O)c1ccc(C)c(NC(=S)Nc2cccc(S(=O)(=O)N3CCCCCC3)c2)c1 | 4.7% | -3.2% | -76.6* | -26.0% | ? | ?
CCOC(=O)/C=C/C(=O)Nc1ccc(S(=O)(=O)N(C)c2ccccc2)cc1 | -1.7% | ? | -24.5 | 39.8µM* | -10.6% | ?
Cc1ccc(-c2ccc(/C=N/O)o2)cc1[N+](=O)[O-] | -13.7% | 102.3% | 15.5 | 2.0% | -15.0% | -19.7%
COc1cc2nc(=S)n3[nH]c(CCn4nc(C)cc4C)nc3c2cc1OC | 3.0% | 2.94µM* | 44.5 | -24.5% | -10.2% | -11.0%
Cc1ccc(C)n1C1C(=O)N(Cc2ccc(C(F)(F)F)cc2)c2ccc(Cl)cc21 (configuration not stated) | nt | nt | -3.5 | nt | nt | nt
COCCN1C(=O)/C(=C/c2ccc(Oc3ccc([N+](=O)[O-])cn3)c(OC)c2)SC1=Nc1ccccc1 | 14.2% | -16.5% | ? | 3.7% | 1.47µM* | ?
CC(=O)N1N=C2c3ccccc3CCC2C1c1ccc(F)cc1 (configuration not stated) | -2.1% | 0.5% | 119.4 | 0.9% | ? | -7.7%
CCOc1ccc(C(C)=O)cc1CN1C(=O)NC2(CCCCCC2)C1=O | 1.7% | 2.33µM* | -4.2 | 2.4% | 4.65µM* | -0.9%
COc1ccc(NC(=O)N2CCCC(C(=O)NCCc3ccccc3)C2)cc1 (configuration not stated) | ? | 20.3% | 10.3 | 2.1% | -16.1% | 1.8%
COC(=O)[C@@]1(Cc2ccc(F)cc2)[C@H]2c3cc(C(=O)N4CCCC4)n(CCc4ccc(O)c(O)c4)c3C[C@H]2CN1C(=O)c1ccccc1 | 7.5% | ? | nt | ? | 5.86µM* | -7.5%[8.37 µM]
CCc1ccc(CN(C)C(=O)c2cc(COc3cccc4cnccc34)on2)cc1 | -10.7% | ? | -99.0* | -25.3% | 31.3% | 7.94µM*
CC1(C)Cc2cccc(OCC(=O)N3CCN(S(=O)(=O)c4ccc(F)cc4)CC3)c2O1 | 3.0% | ? | 20.9 | 2.3% | 9.28µM* | -18.8%
O=C(O)C1=CC[C@@H](c2ccc(Cl)cc2)N(S(=O)(=O)c2ccc(Cl)cc2)[C@H]1c1ccccc1 | -1.0% | -55.8% | -6.9 | -29.1% | ? | 15.2%
CCOC(=O)c1c(N)n(-c2ccccc2CC)c2nc3ccccc3nc12 | nt | nt | 30.4 | 3.8% | nt | nt
Cc1ccc(C)c(S(=O)(=O)c2nnn3c2nc(NCc2cccs2)c2sccc23)c1 | nt | nt | -38.4 | 3.0% | nt | nt
COC(=O)C1=C(C)N(Cc2cccnc2)C(=O)/C1=C\c1cccs1 | -1.2% | ? | -24.4 | ? | 50.9% | nt
C=CCNC(=O)c1c(N)n(CCN2CCOCC2)c2nc3ccccc3nc12 | -1.8% | -14.9% | 20.4 | 4.2% | 39.6% | 5.8%
CCN(CC)C(=O)CSc1nc2ccccc2c(=O)n1OC | -1.6% | -23.2% | -38.7 | -22.9% | 13.1µM* | 8.5%
Cc1nc2sccn2c(=O)c1CCN1CCC(=C(c2ccccc2)c2ccc(F)cc2)CC1 | 4.6% | 14.7µM* | nt | -10.1% | 14.7µM* | 0.8%[8.37 µM]
Cc1ccc(Cl)cc1NC(=O)Cn1nc2c(cc1=O)CC(C)CC2 (configuration not stated) | nt | nt | -32.2 | 48.3% | nt | nt
CCc1nnc(NS(=O)(=O)c2ccc(NC(=S)NC(=O)c3ccc(Br)cc3)cc2)s1 | -1.8% | -1.5% | 20.9 | ? | 32.0% | 3.5%
SMILES | SARS PLpro yeast | Pf growth 48h | HCMV inh | Sm TGR block | Pf growth 96h | HCV inh
Cc1ccc(C(=O)C(C(=O)/C=C/c2ccccc2)=C2SCCCS2)cc1 | -4.4% | 5.22µM* | -97.1* | -9.4% | 9.28µM* | ?
CCOC(=O)C(C)(C)N(Cc1ccccc1C)S(=O)(=O)c1ccc(Cl)c([N+](=O)[O-])c1 | -22.3% | ? | -31.8 | -0.2% | 2.62µM* | ?
Cc1cccc(C(=O)OCC(=O)Nc2ccc3c(c2)OCCO3)c1O | -6.0% | -10.5% | 6.2 | -8.1% | -21.7% | -1.3%
CNC(=S)Nc1cc(C(=O)N2CCCC2)ccc1N1CCCC1 | 0.5% | 22.2% | 55.3 | -1.4% | 5.22µM* | -7.2%
CC(=NCc1ccco1)c1c(O)n(-c2ccc(Cl)cc2)c(=O)[nH]c1=O | -0.1% | ? | ? | 85.2% | ? | -2.4%
COc1ccc(S(=O)(=O)N(C)C[C@@H]2Oc3cc(C#CC4CCCCC4)ccc3S(=O)(=O)N([C@@H](C)CO)C[C@@H]2C)cc1 | nt | nt | -30.4 | nt | nt | nt
CCCCC1=CC2=C(c3ccco3)C(=O)C(C)(OC(=O)c3ccc(OC)cc3)C(=O)C2=CN1Cc1ccc(OC)cc1 (configuration not stated) | -0.8% | ? | nt | -2.0% | ? | nt
COc1ccc(-c2cc(-c3ccccc3)nc(N)n2)c(O)c1 | nt | nt | 11.9 | nt | nt | ?
COc1ccccc1CCNC(C)CCc1ccc(O)cc1 (configuration not stated) | -0.3% | -2.6% | -5.4 | -1.7% | 2.6% | 3.6%
CN(C)CCCN(C(=O)c1ccco1)c1nc2ccc(Cl)cc2s1 | -0.6% | 0.3% | -10.2 | 9.3% | -16.0% | 25.1µM*
CC(C)(C)c1ccc(C(=O)NC2CCN(Cc3ccccc3)CC2)cc1 | -0.6% | ? | ? | -3.1% | 3.29µM* | ?
CC1(C#CC[N+]2(C)CCCCC2)CCC2C(O1)c1ccccc1OC2(C)C (configuration not stated) | -1.7% | 11.7µM* | 9.2 | -1.2% | 3.7µM* | -15.4%
CN(C)c1ccc2c(c1)Sc1cc(N(C)C)ccc1N2C(=O)c1ccccc1 | -0.6% | 3.7µM* | 29.6 | -10.1% | 1.65µM* | -2.4%
Cc1c(C(=O)NCc2cccc(Cl)c2)sc(=O)n1Cc1ccc(C(=O)N(C)C)cc1 | nt | nt | -9.2 | nt | nt | nt
Cc1ccc(C(=O)NCCC(C)C)cc1NC(=O)c1nsc2ccccc12 | nt | nt | -8.9 | 3.2% | nt | nt
COc1cc2ncnc(NCc3cccs3)c2cc1OC | 0.9% | ? | 1.1 | nt | -23.9% | -16.2%
CN1C(=O)/C(=C/c2cc(C(C)(C)C)c(O)c(C(C)(C)C)c2)NC1=S | 3.9% | ? | 1.0 | 1µM* | ? | 7.3%
Clc1ccc(Nc2ccc(NCc3ccccc3)nn2)cc1 | 11.5% | 4.65µM* | 49.7 | -8.6% | 1.85µM* | ?
CC(C)(C)c1ccc(C(=O)N2CCC2(C)C(=O)NS(=O)(=O)c2ccccc2Cl)cc1 (configuration not stated) | nt | nt | -37.8 | nt | nt | nt
